The target in test [1] is Lysosomal acid glucosylceramidase (Homo sapiens) (UniProt P04062). The test is described as follows: Glucocerebrosidase-p2 (AID 348; in the data active = potency below about 10 µM; note: potency is the fitted concentration of half-maximal effect). The note with it: purified GBA, blue fluorogenic substrate, 40 min. In a few lines: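 Normal human glucocerebrosidase (0.2 nM) with blue fluorogenic substrate (80 uM final) in citrate/phosphate pH 5.9 with 10mM sodium taurocholate, 0.01% tween-20; 40 min RT, NaOH/glycine stop; fluorescence Ex 365/Em 440; AC50 from a titration from 0.6 nM upwards.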
Sequence of Lysosomal acid glucosylceramidase (Homo sapiens) (P04062 whole entry, looked up): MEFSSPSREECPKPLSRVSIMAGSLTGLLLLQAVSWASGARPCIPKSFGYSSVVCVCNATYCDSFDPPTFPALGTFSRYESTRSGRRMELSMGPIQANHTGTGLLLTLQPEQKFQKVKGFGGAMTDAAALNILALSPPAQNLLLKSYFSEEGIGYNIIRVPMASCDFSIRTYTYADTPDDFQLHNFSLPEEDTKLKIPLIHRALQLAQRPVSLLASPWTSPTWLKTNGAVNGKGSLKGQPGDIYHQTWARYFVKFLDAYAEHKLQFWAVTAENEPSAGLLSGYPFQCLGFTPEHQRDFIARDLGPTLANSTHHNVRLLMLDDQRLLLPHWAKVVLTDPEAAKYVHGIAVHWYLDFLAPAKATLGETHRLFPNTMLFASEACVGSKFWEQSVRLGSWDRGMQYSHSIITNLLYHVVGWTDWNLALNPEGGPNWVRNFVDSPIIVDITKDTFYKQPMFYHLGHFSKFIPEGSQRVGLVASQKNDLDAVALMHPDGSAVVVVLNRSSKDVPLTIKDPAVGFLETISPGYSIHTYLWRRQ

Test [2] can be described thus: AP1 Signaling Pathway (AID 357).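 Note: ME-180 reporter cells stimulated with EGF at its EC50 level; % is set by controls: 0 for no effect and ±100 for the full control effect.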 The note with it: ME-180 AP-1-bla reporter, EGF-induced, beta-lactamase ratio, 5 h; at 7.69 µM (top of the series) unless noted. In a few lines:
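Read-out was the 460nm/530nm emission ratio (excitation 405nm) after CCF4 loading for 2.5 hours at room temperature. Cells carried an AP-1-driven beta-lactamase reporter, were stimulated with EC50 EGF plus compound for 5 hours, and AC50 values came from titrations.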

The target in test [3] is Cytochrome P450 1A2 (Homo sapiens) (UniProt P05177). In words: p450-cyp1a2 (AID 410; calls by dose curve; note: potency is the fitted concentration of half-maximal effect;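 for activity change, negative = inhibition: -100% = full effect of reference inhibitor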). Particulars: recombinant CYP1A2, luciferin-ME demethylation, luminescence; series mostly up to 57 µM. The gist of the method:
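Luminescent demethylation readout: Luciferin-ME (100uM, equal to Km) turned over by 20nM CYP1A2 for 60 min at room temperature after NADPH regeneration addition, following 10 min compound preincubation. Normalization used 57 uM furafylline as full inhibition.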

Test [4] can be described thus: NFAT Signaling Pathway (AID 444).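 Note: carbachol stimulus at about its EC50 of 1 µM final; % is set by controls: 0 for no effect and ±100 for the full control effect.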 The note with it: Jurkat NFAT-bla M1, carbachol, beta-lactamase ratio, 5 h; at 7.69 µM (top of the series) unless noted. In a few lines:
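Jurkat cells with NFAT-driven β-lactamase reporter and co-expressed M1 receptor, stimulated with carbachol (final 1 uM, ~EC50), compound titration, 5 h at 37 °C. CCF4 loaded 1 h at RT; 460/530 nm ratio gave %activity and AC50.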

A short description of test [5]: Stat Signaling Pathway (AID 446).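 Note: ME-180 cervical cancer cells given 40 pM IL-6 alongside compound; SIE-controlled beta-lactamase reporter measured as 460/530 nm FRET emission ratio; % is set by controls: 0 for no effect and ±100 for the full control effect.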 Particulars: ME-180 SIE beta-lactamase reporter, IL-6 stimulated, 5 h; at 7.69 µM (top of the series) unless noted. The gist of the method: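 FRET read-out (405 nm excitation, 460/530 nm emission) of a beta-lactamase reporter under a STAT-inducible element in ME-180 cervical carcinoma cells. Cells with compound receive 40 pM IL-6 for 5 h. Values are normalised to AC90 stimulation and AC90 JAK-inhibitor controls.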

Test [6] concerns the target Glucocorticoid receptor (Homo sapiens) (UniProt P04150). The test is described as follows: GR-GFP Redistribution (AID 450;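 active = compounds whose dose series gives a full or clear partial fitted curve of increased nuclear translocation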; note: potency is the fitted concentration of half-maximal effect). Particulars: U2OS GR-GFP nuclear translocation, laser cytometry, 2 h.
The target is the same in test [7]. The test is described as follows: GR-EFC Redistribution (AID 451; calls by dose curve; note: potency is the fitted concentration of half-maximal effect). The note with it: CHO-K1 GR-EFC translocation, beta-gal luminescence, 2 h. In a few lines: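 CHO-K1 cells expressing nuclear EA and GR-ED fragments of b-gal; compounds titrated up to 46 uM final, 2 h at 37 C. GR nuclear translocation read as complemented b-gal luminescence after 1 h RT detection.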

The target in test [8] is Mitogen-activated protein kinase 10 (Mus musculus) (UniProt Q61831). The test is described as follows: JNK3 AlphaScreen Assay (AID 530).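 Note: kinase came from lysate of stimulated human HepG2 cells; signal reports phosphorylation of biotinylated GST-cJun 1-79 at Ser73 with 10 µM ATP; % is set by controls: 0 for no effect and ±100 for the full control effect.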 The note with it: JNK3 lysate, c-Jun phosphorylation; series mostly up to 57.1 µM. In a few lines:
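Activity was read by AlphaScreen after JNK3-containing HepG2 lysate (cytokine pre-activated) phosphorylated biotinylated GST-cJun with 10 uM ATP at room temperature. Phospho-Ser73 cJun antibody with Protein-A acceptor beads provided detection.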
(In general: Bead proximity is the source of the signal in Alpha formats.)

The target of test [9] is 3',5'-cyclic-AMP phosphodiesterase 4B (Homo sapiens) (UniProt Q07343). The test is described as follows: qHTS Assay for Inhibitors of PDE-IV (AID 607; active = well fitted activation curve with a large enough effect in the main read-out, with a control signal flat, not every such curve was filed as active; note: % of control where 0% means no effect). The note with it: HEK293 ACTOne CNG channel cells, membrane potential fluorescence; series mostly up to 22.9 µM. In a few lines:
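Cell-based read-out of cAMP via a modified cyclic nucleotide-gated channel and membrane potential dye (535/590 nm) in HEK293 cells expressing PDE4 endogenously. Compounds tested up to 22.9 uM final; 100 uM RO 20-1724 reference.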
A general note: Quantitative high-throughput screening tests each substance at several concentrations.

The target in test [10] is Cytochrome P450 3A4 (Homo sapiens) (UniProt P08684). In words: qHTS Assay for Inhibitors and Substrates of Cytochrome P450 3A4 (AID 884; active = well fitted curve in the direction sought with a large enough effect; an effect the other way counts as inactive or inconclusive; note: potency is the fitted concentration of half-maximal effect; nearly all actives have a fitted effect of over 50% in size). Particulars: recombinant CYP3A4, Luciferin-PPXE luminescence; series mostly up to 57.1 µM. In a few lines:
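Luminescent readout of luciferin produced by CYP3A4 (20 nM) dealkylation of Luciferin-PPXE, 25 uM (its KM). NADPH-driven reaction ran 60 min at RT after 10 min compound preincubation; data scaled to 57 uM ketoconazole as 100% inhibition.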

Test [11] has the same target. In words: qHTS Assay for Activators of Cytochrome P450 3A4 (AID 885; active = well fitted curve in the direction sought with a large enough effect; an effect the other way counts as inactive or inconclusive; note: nearly all actives have a fitted effect of over 65% in size). Particulars: recombinant CYP3A4, Luciferin-PPXE luminescence, 60 min; series mostly up to 57.1 µM. The gist of the method:
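Luminescent readout of luciferin formed from 25 uM Luciferin-PPXE (KM level) by 20 nM CYP3A4 in 200 mM KPO4, with 60 min NADPH-driven reaction at room temperature after 10 min compound exposure. Ketoconazole (57 uM) defined 100% inhibition.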

Test [12] addresses Cytochrome P450 2D6 (Homo sapiens) (UniProt P10635). In words: qHTS Assay for Inhibitors and Substrates of Cytochrome P450 2D6 (AID 891; active = well fitted curve in the direction sought with a large enough effect; an effect the other way counts as inactive or inconclusive; note: potency is the fitted concentration of half-maximal effect; nearly all actives have a fitted effect of over 60% in size). The note with it: recombinant CYP2D6, luciferin-ME EGE luminescence; series mostly up to 57.1 µM. The gist of the method:
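Luminescent read-out of luciferin formed by 5 nM human CYP2D6 demethylating 30 uM Luciferin-ME EGE (Km level) over 60 min at room temperature after NADPH regeneration addition. Data normalized to full inhibition by 1.43 uM quinidine.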

Test [13] has as its target Cytochrome P450 2C19 (Homo sapiens) (UniProt P33261). The test is described as follows: qHTS Assay for Inhibitors and Substrates of Cytochrome P450 2C19 (AID 899; active = well fitted curve in the direction sought with a large enough effect; an effect the other way counts as inactive or inconclusive; note: potency is the fitted concentration of half-maximal effect; nearly all actives have a fitted effect of over 60% in size). The note with it: recombinant CYP2C19, luciferin-H EGE luminescence; series mostly up to 57.1 µM. In a few lines: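 Luminescent read-out of luciferin formed from Luciferin-H EGE (10uM, equal to KM). Enzyme 5nM in 50mM KPO4; compound added, 10 min at 37C, then NADPH regenerating system for 60 min at 37C. Full inhibition defined by 57uM ketoconazole.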

Test [14] can be described thus: Confirmation and Secondary Assay for Modulators of Hemoglobin Beta Chain Splicing at IVS2 654 locus (AID 910; active = well fitted curve in the direction sought with a large enough effect; an effect the other way counts as inactive or inconclusive;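 note: HeLa cells stably carrying EGFP split by mutant beta-globin IVS2-654 intron; % of control where 0% means no effect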). Particulars: HeLa EGFP-654 splicing reporter, GFP fluorescence, 48 h; series mostly up to 38.3 µM. The gist of the method:
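HeLa cells stably expressing EGFP interrupted by β-globin IVS2-654 intron, seeded overnight in Opti-MEM/2% FCS, then treated 2 days at 37 °C. Restored splicing read as total peak GFP intensity per well by laser scanning cytometry (488 nm excitation, 500–520 nm emission); 500 nM antisense PNA as control.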

Test [15] in a line: Confirmation and Secondary Assay for Modulators of Hemoglobin Beta Chain Splicing at IVS2 705 locus (AID 930; active = well fitted curve in the direction sought with a large enough effect; an effect the other way counts as inactive or inconclusive;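 note: HeLa cells stably expressing the EGFP-705 splicing reporter; % of control where 0% means no effect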). Particulars: HeLa EGFP-705 splicing reporter, GFP fluorescence, 48 h; series mostly up to 38.3 µM. The gist of the method: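 Stable HeLa line with EGFP disrupted by mutant beta-globin intron 2 (705). Overnight attachment, then 2 days of compound at 37C, 5% CO2. Signal: peak GFP intensity summed over objects 5-250 µm.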

For test [16], the target named is Ubiquitin carboxyl-terminal hydrolase 1 (Homo sapiens) (UniProt O94782). In words: Inhibitors of USP1/UAF1: Pilot qHTS (AID 504865; active = well fitted curve in the direction sought with a large enough effect; an effect the other way counts as inactive or inconclusive;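 note: rhodamine fluorescence freed from ubiquitin-rhodamine substrate followed over time; top concentration of the series differs between compounds; % is set by controls: 0 for no effect and ±100 for the full control effect; nearly all actives have a fitted effect of over 35% in size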). Particulars: purified USP1/UAF1, Ub-rhodamine cleavage fluorescence; series mostly up to 54.9 µM. In a few lines:
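1nM USP1/UAF1 + cpd, 15 min RT; start w/ Ub-Rho 150nM final; kinetic FL 480/540 nm, 6 reads q60 s. Buffer 50mM HEPES pH 7.8, 0.5mM EDTA, 1mM TCEP, 0.01% Tween-20, 0.1 mg/ml BSA.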

A short description of test [17]: Primary qHTS for small molecule stabilizers of the endoplasmic reticulum resident proteome: Secreted ER Calcium Modulated Protein (SERCaMP) assay (AID 1508630; active = well fitted curve in the direction sought with a large enough effect; an effect the other way counts as inactive or inconclusive; note: % is set by controls: 0 for no effect and ±100 for the full control effect). Particulars: SH-SY5Y GLuc-SERCaMP (Gaussia luciferase released on ER calcium loss) secretion, thapsigargin, luminescence; series mostly up to 38.4 µM. The gist of the method:
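The SH-SY5Y reporter protocol was run at 3 concentrations up to 38.3 uM (primary) or 11 concentrations (follow-up): 16 h compound, 100 nM thapsigargin for 4 h, then extracellular luciferase luminescence.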

Test [18] is described as follows: qHTS Assay for Identification of Small Molecule Agonists for Hypoxia Response Element Signaling Pathway (AID 914; active = well fitted activation curve with a large enough effect in the signal ratio, with a control signal flat, not every such curve was filed as active; the % refers to the signal ratio; note: % of control where 0% means no effect). Particulars: ME-180 (cervical carcinoma) HRE-bla reporter, beta-lactamase ratio, CoCl2, 17 h; activation: hits give high values. In a few lines:
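Reporter activity (beta-lactamase, CCF4 460nm/530nm ratio) in HRE-bla ME-180 cells is recorded after 17 h compound exposure with EC50 CoCl2 at 37 degrees Celsius. AC50 values come from titration data.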

Unmarked numbers belong to inactive results. Records with an inconclusive call do not appear. Calls of active or inactive are those of the source. Unless noted, calls come from the whole dose curve; as a rule, active = well fitted curve in either direction with a large enough effect (not every such curve was filed as active); inconclusive = small, poorly fitted or top-dose-only effect, or another doubt; inactive = flat fitted curve, though single readings scatter. Where only a bound is given, the exact number is not on record here.

Sequence of 3',5'-cyclic-AMP phosphodiesterase 4B (Homo sapiens) (Q07343 whole entry, looked up): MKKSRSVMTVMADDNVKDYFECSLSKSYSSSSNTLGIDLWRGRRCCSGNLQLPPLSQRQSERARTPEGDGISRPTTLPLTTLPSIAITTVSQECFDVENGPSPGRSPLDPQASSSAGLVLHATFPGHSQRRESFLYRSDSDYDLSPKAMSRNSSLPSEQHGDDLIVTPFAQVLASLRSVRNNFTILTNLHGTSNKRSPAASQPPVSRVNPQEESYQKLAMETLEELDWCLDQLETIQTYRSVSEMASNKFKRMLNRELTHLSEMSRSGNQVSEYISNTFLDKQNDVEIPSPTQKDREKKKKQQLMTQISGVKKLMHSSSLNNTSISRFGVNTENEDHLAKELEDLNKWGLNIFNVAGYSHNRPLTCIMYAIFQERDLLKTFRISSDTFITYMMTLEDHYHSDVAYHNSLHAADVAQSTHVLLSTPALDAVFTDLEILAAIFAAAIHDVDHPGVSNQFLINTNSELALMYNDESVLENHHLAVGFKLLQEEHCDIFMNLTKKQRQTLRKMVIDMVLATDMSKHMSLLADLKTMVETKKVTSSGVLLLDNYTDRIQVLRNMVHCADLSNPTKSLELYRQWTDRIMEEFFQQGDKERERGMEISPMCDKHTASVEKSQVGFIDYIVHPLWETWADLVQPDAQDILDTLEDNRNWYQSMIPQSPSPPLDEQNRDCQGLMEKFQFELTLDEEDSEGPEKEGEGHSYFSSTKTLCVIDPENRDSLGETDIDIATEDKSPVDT
Sequence of Cytochrome P450 3A4 (Homo sapiens) (P08684 whole entry, looked up): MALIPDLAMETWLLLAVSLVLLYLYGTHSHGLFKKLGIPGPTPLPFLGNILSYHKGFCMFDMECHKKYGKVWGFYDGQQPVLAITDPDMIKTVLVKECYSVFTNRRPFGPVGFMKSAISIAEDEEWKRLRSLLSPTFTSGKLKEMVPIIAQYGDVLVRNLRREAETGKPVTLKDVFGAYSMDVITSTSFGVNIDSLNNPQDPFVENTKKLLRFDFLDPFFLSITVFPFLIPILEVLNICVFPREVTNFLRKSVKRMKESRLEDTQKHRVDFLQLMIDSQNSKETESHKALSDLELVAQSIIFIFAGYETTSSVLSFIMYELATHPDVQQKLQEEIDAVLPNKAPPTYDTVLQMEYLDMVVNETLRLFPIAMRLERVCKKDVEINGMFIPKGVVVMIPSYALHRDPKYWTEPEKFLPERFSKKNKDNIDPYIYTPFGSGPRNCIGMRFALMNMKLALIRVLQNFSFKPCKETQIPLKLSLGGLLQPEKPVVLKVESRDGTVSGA
Sequence of Cytochrome P450 1A2 (Homo sapiens) (P05177 whole entry, looked up): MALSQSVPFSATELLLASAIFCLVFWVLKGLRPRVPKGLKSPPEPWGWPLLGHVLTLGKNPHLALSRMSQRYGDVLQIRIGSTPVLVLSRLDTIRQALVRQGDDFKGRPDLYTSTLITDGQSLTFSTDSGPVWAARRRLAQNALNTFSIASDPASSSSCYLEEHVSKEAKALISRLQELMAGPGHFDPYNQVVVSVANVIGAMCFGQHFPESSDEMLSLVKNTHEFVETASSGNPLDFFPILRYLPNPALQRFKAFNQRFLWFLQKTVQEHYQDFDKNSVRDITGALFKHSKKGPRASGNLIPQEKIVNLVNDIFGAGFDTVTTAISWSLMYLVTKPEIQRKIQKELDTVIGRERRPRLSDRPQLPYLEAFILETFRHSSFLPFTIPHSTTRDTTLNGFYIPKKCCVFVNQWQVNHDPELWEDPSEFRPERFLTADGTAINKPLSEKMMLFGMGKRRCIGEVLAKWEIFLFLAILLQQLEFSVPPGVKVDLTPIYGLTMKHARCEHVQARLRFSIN
Sequence of Glucocorticoid receptor (Homo sapiens) (P04150 whole entry, looked up, the tested form may be a part): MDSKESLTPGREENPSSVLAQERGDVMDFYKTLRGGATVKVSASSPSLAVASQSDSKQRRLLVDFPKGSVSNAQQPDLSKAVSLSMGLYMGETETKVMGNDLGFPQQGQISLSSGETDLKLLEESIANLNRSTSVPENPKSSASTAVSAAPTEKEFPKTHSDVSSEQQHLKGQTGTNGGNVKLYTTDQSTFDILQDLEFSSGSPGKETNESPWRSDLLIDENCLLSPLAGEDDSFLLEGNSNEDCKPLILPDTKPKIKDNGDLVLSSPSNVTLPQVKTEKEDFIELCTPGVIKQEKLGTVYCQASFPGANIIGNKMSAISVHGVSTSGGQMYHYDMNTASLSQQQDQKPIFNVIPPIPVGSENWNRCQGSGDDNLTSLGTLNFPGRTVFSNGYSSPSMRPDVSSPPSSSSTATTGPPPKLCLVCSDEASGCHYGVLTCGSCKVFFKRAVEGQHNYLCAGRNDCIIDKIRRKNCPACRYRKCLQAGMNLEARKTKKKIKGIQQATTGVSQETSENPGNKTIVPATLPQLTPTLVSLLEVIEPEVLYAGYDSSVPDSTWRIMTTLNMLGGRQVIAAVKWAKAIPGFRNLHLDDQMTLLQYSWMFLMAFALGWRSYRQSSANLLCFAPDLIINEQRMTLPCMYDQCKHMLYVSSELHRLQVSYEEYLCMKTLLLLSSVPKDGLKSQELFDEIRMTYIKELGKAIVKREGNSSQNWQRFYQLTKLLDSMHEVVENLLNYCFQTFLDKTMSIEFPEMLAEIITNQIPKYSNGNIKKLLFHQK
Sequence of Ubiquitin carboxyl-terminal hydrolase 1 (Homo sapiens) (O94782 whole entry, looked up): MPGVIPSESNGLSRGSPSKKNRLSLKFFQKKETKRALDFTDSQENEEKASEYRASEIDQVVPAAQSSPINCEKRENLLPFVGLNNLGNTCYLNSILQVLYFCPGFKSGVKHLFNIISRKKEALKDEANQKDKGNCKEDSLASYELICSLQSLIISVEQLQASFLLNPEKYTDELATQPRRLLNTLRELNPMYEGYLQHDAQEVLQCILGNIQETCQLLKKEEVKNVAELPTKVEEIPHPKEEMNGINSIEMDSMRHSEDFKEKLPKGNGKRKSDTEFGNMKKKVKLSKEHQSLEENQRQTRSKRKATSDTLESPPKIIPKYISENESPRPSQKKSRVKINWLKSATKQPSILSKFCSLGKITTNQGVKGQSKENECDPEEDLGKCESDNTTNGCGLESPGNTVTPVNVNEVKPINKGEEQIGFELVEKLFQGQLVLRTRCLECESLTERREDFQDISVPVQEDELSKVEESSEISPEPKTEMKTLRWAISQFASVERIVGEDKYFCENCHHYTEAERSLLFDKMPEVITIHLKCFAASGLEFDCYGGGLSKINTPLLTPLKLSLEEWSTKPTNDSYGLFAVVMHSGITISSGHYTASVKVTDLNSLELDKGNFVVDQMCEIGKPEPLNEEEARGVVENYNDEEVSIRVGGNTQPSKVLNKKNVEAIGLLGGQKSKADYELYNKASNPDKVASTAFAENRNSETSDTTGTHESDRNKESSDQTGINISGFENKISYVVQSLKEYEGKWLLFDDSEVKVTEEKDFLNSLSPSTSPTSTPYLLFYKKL
Sequence of Cytochrome P450 2D6 (Homo sapiens) (P10635 whole entry, looked up): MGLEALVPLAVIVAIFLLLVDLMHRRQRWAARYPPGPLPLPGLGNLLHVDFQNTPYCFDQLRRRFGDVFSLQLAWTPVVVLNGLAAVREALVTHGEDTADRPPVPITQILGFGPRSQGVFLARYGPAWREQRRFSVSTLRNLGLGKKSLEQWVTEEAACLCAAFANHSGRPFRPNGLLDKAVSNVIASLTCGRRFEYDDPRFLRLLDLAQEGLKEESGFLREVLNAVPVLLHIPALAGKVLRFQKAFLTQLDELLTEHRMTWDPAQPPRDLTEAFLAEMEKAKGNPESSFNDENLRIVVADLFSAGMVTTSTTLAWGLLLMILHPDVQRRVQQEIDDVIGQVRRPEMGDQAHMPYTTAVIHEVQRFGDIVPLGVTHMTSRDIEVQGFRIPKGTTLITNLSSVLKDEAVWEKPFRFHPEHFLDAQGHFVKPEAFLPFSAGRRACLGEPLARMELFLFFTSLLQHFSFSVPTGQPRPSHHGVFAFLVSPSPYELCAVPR
Sequence of Cytochrome P450 2C19 (Homo sapiens) (P33261 whole entry, looked up): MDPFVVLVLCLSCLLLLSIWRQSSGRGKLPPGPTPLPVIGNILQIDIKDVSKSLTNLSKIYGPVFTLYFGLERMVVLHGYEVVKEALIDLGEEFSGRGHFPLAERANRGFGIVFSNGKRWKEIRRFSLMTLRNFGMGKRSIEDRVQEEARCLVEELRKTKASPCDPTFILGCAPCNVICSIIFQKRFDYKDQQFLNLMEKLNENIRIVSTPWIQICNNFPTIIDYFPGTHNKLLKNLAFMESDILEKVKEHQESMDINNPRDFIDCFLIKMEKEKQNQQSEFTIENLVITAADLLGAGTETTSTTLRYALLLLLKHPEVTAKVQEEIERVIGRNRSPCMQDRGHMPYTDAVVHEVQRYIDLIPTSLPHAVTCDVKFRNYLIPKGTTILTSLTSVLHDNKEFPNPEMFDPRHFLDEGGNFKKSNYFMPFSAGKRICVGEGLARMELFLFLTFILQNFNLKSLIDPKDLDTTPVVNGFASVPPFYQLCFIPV

Turning to `c1ncc(-c2ccc3c(c2)OCO3)c(NCCc2cnc[nH]2)n1`, the Potency in test [1] was more than 11.4 µM; in test [3], 0.398 µM (active); in test [6], more than 46 µM; in test [7] it was more than 46 µM; in test [10], 0.794 µM (active); in [12], 2.51 µM (active). Also, the Potency in test [13] was 0.0398 µM (active). Moreover, the activity change, negative = inhibition in [2] is -17.2%; in test [4] it was 1.1%. Further, the activity, negative = inhibition in test [5] is -11.2%. In addition, the Potency entry in test [8], in test [9], in test [11], in test [14] and in test [16] was “inactive” each time. Further, the molecule was called inactive in test [15] and in test [17].
As for `CCC(=O)O[C@@H]1CC(=O)O[C@H](C)C/C=C/C=C/[C@@H](O)[C@H](C)C[C@H](CC=O)[C@H](OC2O[C@H](C)[C@@H](O[C@H]3C[C@@](C)(O)[C@@H](OC(=O)CC)[C@H](C)O3)[C@H](N(C)C)[C@H]2O)[C@H]1OC` (stereo partly drawn), the result in [17] was inactive.
For the molecule `COc1cccc(-c2nc(NCc3cnc(C)cn3)c3ccccc3n2)c1`, the Potency in test [1] was more than 11.4 µM; in [3], 0.398 µM (active); in test [6] it was more than 46 µM; in test [7], more than 46 µM. The activity change, negative = inhibition is -17.2% in [2] and 20.9% in test [4]. Further, the activity, negative = inhibition in [5] was -10.4%. For the same molecule, the Potency entry in test [8], in [11], in test [14] and in test [16] was “inactive” in each case. Also, the activation in test [18] was 6.27%. The call in test [15] and in test [17] was inactive.
Take `COc1cccc(Nc2ncc3nc(CCc4ccccc4)c(=O)n(CCC#N)c3n2)c1`: the Potency is more than 11.4 µM in test [1], more than 9.22 µM in test [6] and more than 46 µM in test [7]. Also, the activity change, negative = inhibition in test [2] is -11.6%; in [4] it was -14.1%. The Potency entry in test [3], in test [8] and in test [11] was “inactive” throughout. Besides, the activity, negative = inhibition in test [5] is -2.69%. For the same molecule, the outcome in test [17] was inactive.
Turning to `Cn1c(=O)c(CCc2ccccc2)nc2cncnc21`, the Potency was more than 11.4 µM in test [1], 7.94 µM (active) in test [3], more than 9.22 µM in test [6] and more than 46 µM in test [7]. Also, the activity change, negative = inhibition is -10.9% in [2] and -3.66% in test [4]. Further, in test [5], the activity, negative = inhibition was -13.2%. The Potency entry in [8], in [9] and in test [11] was “inactive” each time. Further, the outcome in test [17] was inactive.
For `CN1CCN(c2ccnc(-c3cccc(NS(C)(=O)=O)c3)n2)CC1`, the Potency is more than 11.4 µM in test [1], 12.6 µM (active) in test [3], more than 46 µM in test [6] and more than 46 µM in [7]. Moreover, the results for the activity change, negative = inhibition in test [2] and in [4] were -6.86% and -9.78%, respectively. Besides, the activity, negative = inhibition in test [5] was 7.5%. Also, the Potency result in [8], in test [9] and in [11] was “inactive” throughout. Besides, the activation in [18] is 0.356%. The molecule was classed as inactive in [15] and in test [17].
On to `O=c1c(CCc2ccccc2)nc2cncnc2n1C1CC1`, for which the Potency was more than 11.4 µM in [1], 6.31 µM (active) in test [3], more than 9.22 µM in [6] and more than 46 µM in test [7]. Also, the activity change, negative = inhibition is -0.738% in test [2] and -8.26% in [4]. For the same molecule, the activity, negative = inhibition in test [5] is -4.39%. In addition, the Potency result in [8], in test [9] and in test [11] was “inactive” each time. In addition, the activation in [18] is 6.89%. Moreover, the outcome in test [17] was inactive.

The record behind these values is PubChem BioAssay (NCATS).
